Assay results: PubChem BioAssay AID1159580 (chemical genetic matrix, 2015)
Values joined by “and” are separate entries in the source; they are usually repeats but may differ in a detail not shown here. Equal values may be shown once. In all, about 5,500 compounds went through this assay and about 2,000 (36%) were called active. Inconclusive results (about 18%) are left out. Cut-off read from the data, not from the text of the source: active = normalized growth mostly below about 0.91 (no sharp cut-off); inconclusive = no clear call, values can overlap the other calls; inactive = mostly above about 0.92. The list shows a part of the results.

Assay: chemical genetic growth profiling, strain panel (AID 1159580);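 note: tested at 20 µM; growth read once vehicle control cultures reached saturation at 30 °C; 1 = growth at the plate median or of vehicle wells; lower values mean less growth of the strain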
Details: S. cerevisiae deletion strains, growth OD

Measured: normalized growth

NC(=O)c1ccc([N+](=O)[O-])cc1Cl
inactive: locus YAL013W, strain DEP1, active compounds read low 0.983 | locus YAL021C, strain ccr4, active compounds read low 0.97 | locus YAL026C, strain drs2, active compounds read low 0.968 | locus YAL030W, strain snc1, active compounds read low 0.997 | locus YBL061C, strain skt5, active compounds read low 0.983 | locus YBR009C, strain hhf1, active compounds read low 0.953 | locus YBR021W, strain FUR4, active compounds read low 1.02 | locus YBR023C, strain chs3, active compounds read low 0.985 | locus YBR171W, strain sec66, active compounds read low 0.981 | locus YBR229C, strain ROT2, active compounds read low 0.95 | locus YBR231C, strain swc5, active compounds read low 1.01 | locus YBR279W, strain paf1, active compounds read low 0.988 | locus YCL011C, strain gbp2, active compounds read low 0.929 | locus YCL016C, strain dcc1, active compounds read low 0.951 | locus YCL029C, strain bik1, active compounds read low 0.977 | locus YCL069W, strain vba3, active compounds read low 0.984 | locus YCR088W, strain abp1, active compounds read low 0.994 | locus YDL005C, strain med2, active compounds read low 0.985 | locus YDL035C, strain GPR1, active compounds read low 0.98 | locus YDL040C, strain nat1, active compounds read low 0.992 | locus YDL074C, strain BRE1, active compounds read low 0.956 | locus YDL101C, strain DUN1, active compounds read low 0.943 | locus YDL134C, strain PPH21, active compounds read low 0.982 | locus YDL185W, strain tfp1, active compounds read low 0.981 | locus YDL192W, strain arf1, active compounds read low 0.982 | locus YDR001C, strain nth1, active compounds read low 0.965 | locus YDR069C, strain doa4, active compounds read low 0.971 | locus YDR101C, strain arx1, active compounds read low 0.991 | locus YDR137W, strain rgp1, active compounds read low 0.929 | locus YDR150W, strain NUM1, active compounds read low 0.965 | locus YDR159W, strain sac3, active compounds read low 0.931 | locus YDR162C, strain NBP2, active compounds read low 0.945 | locus YDR195W, strain ref2 1.02 | locus YDR297W, strain sur2, active compounds read low 0.978 | locus YDR318W, strain mcm21, active compounds read low 0.995 | locus YDR334W, strain swr1, active compounds read low 0.979 | locus YDR335W, strain msn5, active compounds read low 0.981 | locus YDR388W, active compounds read low 0.984 | locus YDR392W, strain spt3, active compounds read low 0.942 | locus YDR502C, strain sam2, active compounds read low 0.973 | locus YEL003W, strain gim4, active compounds read low 1.01 | locus YEL037C, strain rad23, active compounds read low 0.983 | locus YEL061C, strain CIN8 (second series), active compounds read low 0.979 | locus YEL061C, strain CIN8, active compounds read low 0.976 | locus YER015W, strain faa2, active compounds read low 0.988 | locus YER016W, strain bim1, active compounds read low 0.969 | locus YER110C, active compounds read low 0.978 | locus YER111C, strain swi4, active compounds read low 0.988 | locus YER155C, strain BEM2 (second series), active compounds read low 1.05 | locus YER155C, strain BEM2, active compounds read low 0.984 | locus YER167W, strain BCK2, active compounds read low 0.978 | locus YFR010W, strain ubp6, active compounds read low 0.975 | locus YGL078C, strain dbp3, active compounds read low 0.965 | locus YGL086W, strain mad1, active compounds read low 0.998 | locus YGL167C, strain pmr1, active compounds read low 0.978 | locus YGL173C, strain kem1, active compounds read low 0.99 | locus YGL227W, strain vid30, active compounds read low 0.991 | locus YGL240W, strain doc1, active compounds read low 0.995 | locus YGL248W, strain PDE1, active compounds read low 0.973 | locus YGL253W, strain hxk2, active compounds read low 0.971 | locus YGR078C, strain PAC10, active compounds read low 0.979 | locus YGR135W, strain pre9, active compounds read low 0.971 | locus YGR229C, strain SMI1, active compounds read low 0.974 | locus YGR252W, strain gcn5, active compounds read low 1 | locus YHR013C, strain ard1, active compounds read low 0.936 | locus YHR027C, strain rpn1, active compounds read low 0.968 | locus YHR030C, strain SLT2, active compounds read low 0.985 and 0.977 | locus YHR079C, strain IRE1 (second series), active compounds read low 0.977 | locus YHR079C, strain IRE1, active compounds read low 0.974 | locus YHR094C, strain hxt1, active compounds read low 0.989 | locus YHR129C, strain ARP1, active compounds read low 0.997 | locus YHR142W, strain chs7, active compounds read low 0.982 | locus YHR200W, strain rpn10, active compounds read low 0.981 | locus YIL066C, strain RNR3, active compounds read low 0.976 | locus YIL073C, strain SPO22, active compounds read low 0.95 | locus YIL125W, strain kgd1, active compounds read low 0.989 | locus YIR030C, strain dcg1, active compounds read low 0.972 | locus YJL092W, strain hpr5, active compounds read low 0.988 | locus YJL095W, strain BCK1 (second series), active compounds read low 0.969 | locus YJL095W, strain BCK1, active compounds read low 0.995 and 0.957 | locus YJL115W, strain asf1, active compounds read low 0.986 | locus YJL129C, strain trk1, active compounds read low 1.02 | locus YJL134W, strain LCB3, active compounds read low 0.975 | locus YJL154C, strain vps35, active compounds read low 0.98 | locus YJL164C, strain tpk1, active compounds read low 0.933 | locus YJL166W, strain qcr8, active compounds read low 1.01 | locus YJL168C, strain set2, active compounds read low 0.982 | locus YJL187C, strain SWE1 (second series), active compounds read low 0.972 | locus YJR043C, strain POL32, active compounds read low 0.993 | locus YJR066W, strain TOR1, active compounds read low 0.944 | locus YJR075W, strain HOC1, active compounds read low 0.969
